The full list was thinned out, with hits kept by preference.
GluA2 TARP mod = modulators of GluA2-stargazin AMPA receptor complexes, primary screen, cell-based, membrane potential dye. actives 3.5% (n = 40,000). HEK293 GluA2+stargazin, membrane potential dye (FDSS), glutamate EC50; hits were called plate by plate, in both directions. AID 1259245, 2017. calls only at 30 µM;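 active = any of four per-well response measures lying three or more SD from its plate-wide compound average, in either direction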
GIRK2 activator = activators of NPY4-receptor-primed GIRK2 channels, summary, cell-based, HEK293, thallium flux | 34,000 tested, under 10 active | G protein-activated inward rectifier potassium channel 2 (Homo sapiens), P48051 | activation (% efficacy), % for hits at 37.5 µM | HEK293 GIRK2/NPY4 cells, thallium flux fluorescence;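 active = primary screen hit, no activity in plain HEK293 cells, and in GIRK2-only cells above 5% efficacy rising with concentration; inactive = the rest, including fluorescent compounds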;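 also: efficacy is normalized control-subtracted fluorescence 15 s after thallium addition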
Target sequence (P48051 whole entry, looked up): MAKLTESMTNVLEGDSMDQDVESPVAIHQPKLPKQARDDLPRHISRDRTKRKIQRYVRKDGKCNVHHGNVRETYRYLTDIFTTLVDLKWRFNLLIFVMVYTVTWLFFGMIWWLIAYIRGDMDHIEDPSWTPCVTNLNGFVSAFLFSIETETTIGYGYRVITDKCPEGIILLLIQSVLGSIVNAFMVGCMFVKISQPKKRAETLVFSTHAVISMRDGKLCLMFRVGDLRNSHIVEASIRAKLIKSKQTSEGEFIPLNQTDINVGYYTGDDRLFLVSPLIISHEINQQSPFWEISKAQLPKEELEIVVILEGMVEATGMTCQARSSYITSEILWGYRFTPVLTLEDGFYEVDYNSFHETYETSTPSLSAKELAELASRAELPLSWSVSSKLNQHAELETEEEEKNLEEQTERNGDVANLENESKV
* marks the source's active call; other numbers are inactive results; i = inactive; / = no result given; + = active, no number.

SMILES	GluA2 TARP mod	GIRK2 activator
Cc1ccc(C(=O)Nc2nnc(-c3cccs3)o2)cc1	i	/
CCCCOc1ccc(C(=O)Nc2nnc(-c3ccc(OC)c(OC)c3)o2)cc1	i	i
O=C(NCc1cccc2ccccc12)N1CCC(c2cccs2)CC1	i	i
C=CCN1CC(c2nc3ccccc3n2Cc2cc(C)ccc2C)CC1=O (stereo not drawn)	+	/
CC(=O)N1CCCC1c1nc2ccccc2n1CCCOc1c(C)cccc1C (stereo not drawn)	+	i
O=C(NCCOc1ccc2nnc(-c3cccc(F)c3)n2n1)Nc1ccc(F)c(F)c1	i	i
O=C(CSCc1ccccc1)N1CCC(Oc2nc3c(F)cc(F)cc3s2)CC1	i	i
COc1ccc(-n2nnc3c(N4CCN(C(=O)c5ccccc5C(F)(F)F)CC4)ncnc32)cc1	i	/
COc1cccc(NC(=O)CSC2=NC3(CCCCC3)Nc3ccccc32)c1	i	i
COc1ccc(NC(=O)CSc2nc(-c3ccc(C)cc3)c3ccccc3n2)c(OC)c1	+	i
COc1ccc(N2CC(NC(=O)c3ccccc3C(F)(F)F)CC2=O)cc1 (stereo not drawn)	+	/
Cn1c(=O)c2c(nc(N3CCN(Cc4ccccc4)CC3)n2CC(O)COc2ccc(Cl)cc2)n(C)c1=O (stereo not drawn)	+	/
O=C(CCCS(=O)(=O)c1ccccc1)Nc1nc2ccccc2s1	i	i
COc1cc(/C=C2\SC(=S)N(c3ccc4c(c3)OCO4)C2=O)cc(OC)c1OC	i	/
COc1ccc(-c2csc(NC(=O)CCCS(=O)(=O)c3ccc(Cl)cc3)n2)cc1OC	i	/
Cc1nc2ccc(NC(=O)C3CCN(S(=O)(=O)c4ccc(F)cc4)CC3)cc2s1	i	i
CC1CCN(c2ccc(N3CCN(C(=O)CCC4CCCC4)CC3)nn2)CC1	i	i
COc1ccc2nc(-c3ccc(C)c(NS(=O)(=O)c4ccc(C)c(C)c4)c3)cn2n1	/	i
O=C(Cc1csc(Nc2ccccc2)n1)NCc1ccco1	i	i
COc1ccc(-c2ccc(=O)n(CCNC(=O)c3ccc(S(=O)(=O)N(C)C)cc3)n2)cc1	i	/
C#CCSc1c(COC)cnc2c1c(=O)n(C)c(=O)n2C	i	/
COc1cc(NC(=O)c2n[nH]nc2Nc2cccc(Cl)c2)cc(OC)c1	+	i
CCc1ccc(-c2cc3c(=O)n(Cc4nc(-c5cccc(C(F)(F)F)c5)no4)ccn3n2)cc1	+	i
CCOCCn1c(=O)c2c(nc(-n3nc(C)cc3C)n2Cc2ccc(F)cc2)n(C)c1=O	i	i
CCc1ccc(Oc2cc(N3CCC(C(=O)NCc4ccc(SC)cc4)CC3)ncn2)cc1	i	i
SMILES	GluA2 TARP mod	GIRK2 activator
COc1ccccc1/C=C(\C#N)C(N)=C(C#N)C#N	+	i
CCOc1ccc(-c2noc(Cn3c(=O)[nH]c4cc5c(cc4c3=O)OCO5)n2)cc1	/	i
O=C(Nc1nnc(Cc2cccs2)o1)c1cc2ccccc2oc1=O	+	i
O=C(/C=C/c1ccco1)N1CCC(Cn2cccn2)CC1	i	i
O=C(NCC1CCN(C(=O)COc2ccccc2)CC1)C(=O)Nc1ccc(C(F)(F)F)cc1	i	i
O=C(CCc1csc(NS(=O)(=O)c2ccc(F)cc2)n1)Nc1ccc(Cl)cc1	+	i
COc1ccccc1CNC(=O)CCn1c(=O)[nH]c2ccccc2c1=O	i	i
Cc1ccc(C(CNC(=O)C(=O)NC2CC2)N(C)C)cc1 (stereo not drawn)	+	i
Cc1nnsc1C(=O)N1CCC(CNC(=O)c2c(-c3ccccc3Cl)noc2C)CC1	i	i
O=C(NCc1n[nH]c(=O)c2ccccc12)c1cc(=O)c2ccccc2o1	+	i
COc1ccc(NC(=O)CCc2csc(NS(=O)(=O)c3ccccc3)n2)cc1OC	i	i
CCOc1ccc(-n2ccnc(NCCc3ccccc3)c2=O)cc1	i	/
Cc1cccc(OCC(=O)Nc2ccc3c(c2)N(CCC(C)C)C(=O)C(C)(C)CO3)c1	i	/
O=C(C1CCCN(c2cc(-n3cccn3)ncn2)C1)N(Cc1ccccc1)c1ccccn1 (stereo not drawn)	i	i
Cc1c(Cl)cccc1S(=O)(=O)NCC(O)c1ccc(C(F)(F)F)cc1 (stereo not drawn)	+	i
Cc1nc(NCCNC(=O)Nc2cccc(C)c2C)cc(N2CCOCC2)n1	/	i
COc1cc(C(=O)Nc2nnc(Cc3ccc(Cl)s3)o2)cc(OC)c1OC	/	i
Cc1nnsc1C(=O)Nc1ccc2c(c1)CC(=O)N2C	+	i

From PubChem
